Molecules are shown by their SMILES. Records with an inconclusive call do not appear. Activity calls are given as the source filed them.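 Rule for the calls: active = inhibitors giving a complete concentration-response curve with high efficacy; inconclusive = inhibitors giving only a partial curve with partial efficacy; inactive = the rest.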

Sequence of Lysosomal acid glucosylceramidase (Homo sapiens) (P04062 whole entry, looked up): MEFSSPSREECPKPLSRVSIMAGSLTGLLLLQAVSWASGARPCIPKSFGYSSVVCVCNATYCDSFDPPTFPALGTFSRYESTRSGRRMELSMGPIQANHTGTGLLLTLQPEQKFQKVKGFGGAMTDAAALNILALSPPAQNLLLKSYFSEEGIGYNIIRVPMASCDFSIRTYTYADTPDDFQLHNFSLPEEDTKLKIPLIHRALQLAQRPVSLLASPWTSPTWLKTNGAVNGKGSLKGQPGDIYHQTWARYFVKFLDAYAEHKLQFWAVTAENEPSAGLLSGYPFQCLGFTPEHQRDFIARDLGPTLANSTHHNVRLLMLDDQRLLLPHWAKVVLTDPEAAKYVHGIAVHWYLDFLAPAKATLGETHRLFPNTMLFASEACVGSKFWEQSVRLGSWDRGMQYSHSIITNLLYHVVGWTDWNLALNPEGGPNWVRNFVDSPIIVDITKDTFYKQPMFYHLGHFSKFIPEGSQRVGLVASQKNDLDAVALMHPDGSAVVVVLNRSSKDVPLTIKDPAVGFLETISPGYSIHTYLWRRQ

This experiment concerns the target Lysosomal acid glucosylceramidase (Homo sapiens) (UniProt P04062). Briefly: Confirmation Concentration-Response Assay for Glucocerebrosidase Inhibitors. Conditions: purified GBA, resorufin glucoside fluorescence, 20 min; series mostly up to 63.5 µM. The source says:
NCGC Assay Overview: NIH Molecular Libraries Screening Centers Network [MLSCN] NIH Chemical Genomics Center [NCGC] MLSCN Grant: XO1-MH078932-01 Beta-glucocerebrosidase catalyzes the hydrolysis of beta-glucocerebroside to glucose and ceramide. The inherited deficiency of beta-glucocerebrosidase results in Gaucher disease, which is characterized by a wide variety of symptoms including hepatosplenomegaly, anemia, thrombocytopenia, bony lesions and bone marrow infiltration with characteristic storage cells, known as Gaucher cells. There are also forms of the disorder affecting the central nervous system. Patients with the same genotypes can manifest with diverse clinical presentations and it is believed that improper folding and trafficking of beta-glucocerbrosidase may contribute to the phenotypes observed. Low molecular weight molecules, acting as chaperones, may potentially restore trafficking of misfolded beta-glucocerebrosidase from the endoplasmic reticulum to the lysosomes, thereby enhancing functional lysosomal beta-glucocerebrosidase activity. Using normal beta-glucocerebrosidase, an assay was developed to screen for small molecule inhibitors that could potentially act as molecular chaperones on the mutant forms [developed with NIH investigator Dr. Ellen Sidransky's laboratory]. A pro-fluorescent substrate was chosen for a screen against a small molecule library. The beta-glucocerebrosidase assay used Resorufin beta-D-Glucopyranoside (Marker Gene Technology Inc.), generating a red fluorescent product. The Km for the Resorufin beta-D-Glucopyranoside was determined to be 71.2 uM. The IC50 values of Conduritol B Epoxide, a known glucocerebrosidase inhibitor, was determined to be 87.5 uM. All compounds were screened in a titration series resulting in AC50s (e.g., IC50s or EC50s). To confirm activity from the original screen, samples were reacquired from MLSCN and also synthesized in-house, and re-screened against the original assay at a higher density of titration points.
NCGC Assay Protocol Summary: Both enzyme and substrate were diluted in buffer composed of 50mM citric acid/KH2PO4, 10mM sodium taurocholate and 0.01% tween-20 at pH 5.9. The final concentration of the enzyme was 0.2 nM in both assays. The compound library was titrated in 7 to 15 concentrations for the primary screens with a final concentration ranging from 0.6 nM to 50 uM. This particular assay protocol was performed in 1536-well plate format as follows: Red fluorescence substrate assay: 2 uL enzyme 23 nL compound 1 uL substrate (final concentration of 30 uM) Incubate at room temperature (RT) for 20 minutes Read the plate in Viewlux plate reader (Ex=548(7) and Em=600(10)).
Take `O=C(Nc1nccs1)c1ccc(NS(=O)(=O)c2ccc(Cl)cc2)cc1`: the Potency is 1250 nM (active).
Take `Cc1cc(N2CCCCC2)nc2ccc(NC(=O)C3CCC(C)CC3)cc12` (stereo unspecified): the Potency was 339 nM (active).
In the case of `Cc1cc(N2CCOCC2)nc2ccc(NC(=O)C3CC3)cc12` it was 193 nM (active).
As for `Cc1cc(N2CCN(c3ncccn3)CC2)nc2ccc(NC(=O)C3CCC(C)CC3)cc12` (stereo unspecified), the figure is 1890 nM (active); as for `CCCC1CCC(C(=O)Nc2ccc3nc(N4CCOCC4)cc(C)c3c2)CC1` (stereo unspecified), 104 nM (active); as for `CCN(CC)c1cc(C)c2cc(NC(=O)C3CCC(C)CC3)ccc2n1` (stereo unspecified), 940 nM (active).
As for `Cc1ccc(S(=O)(=O)Nc2ccc(C(=O)Nc3cc(C)on3)cc2)cc1`, the figure is 90.7 nM (active).
Regarding `Cc1cc(N2CCC(C)CC2)nc2ccc(NC(=O)C3CCC(C)CC3)cc12` (stereo unspecified), the Potency was 164 nM (active).
In the case of `Cc1cc(Nc2cccc(Cl)c2)nc2ccc(NC(=O)C3CCC(C)CC3)cc12` (stereo unspecified) it was “inactive”.
In the case of `CC(C)(C)Oc1ccccc1Nc1nc(NCCO)nc(N2CCCC2)n1` it was 21.5 nM (active); in that of `Cc1cc(N2CCOCC2)nc2ccc(NC(=O)C3CCC(C)CC3)cc12` (stereo unspecified), 66 nM (active).

For the origin of these results see PubChem BioAssay AID1382 (National Center for Advancing Translational Sciences (NCATS), 2008).
